According to PMC7862700, “An all-to-all approach to the identification of sequence-specific readers for epigenetic DNA modifications on cytosine”:

Columns and labels:
Test in all cases: DAPPL (digital affinity profiling via proximity ligation, sequencing); 10 mM Tris-HCl pH 7.5, 50 mM NaCl, 1 mM DTT, 4% glycerol, room temperature, 30 min; GST-TFs on glutathione beads, 16-mer random dsDNA library, 0.1% formaldehyde crosslink after washing; high values mean tight binding
FEV = biological target: T1, FEV (Homo sapiens, UniProt Q99581 1-238); conditions: protein: recombinant; tags: N-terminal GST; dsDNA, one strand shown
T1 sequence: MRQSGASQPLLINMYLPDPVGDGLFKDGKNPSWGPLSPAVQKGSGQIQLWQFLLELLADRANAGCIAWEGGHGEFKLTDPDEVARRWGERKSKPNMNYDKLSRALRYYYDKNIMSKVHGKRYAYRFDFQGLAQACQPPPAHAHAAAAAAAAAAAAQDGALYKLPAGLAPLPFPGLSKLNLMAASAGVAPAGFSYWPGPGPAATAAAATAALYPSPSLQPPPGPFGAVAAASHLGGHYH
Method in brief: (§1)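 Beads coated with glutathione captured GST-fused human transcription factors that had been expressed in yeast, and the factors were then given DNA barcodes and pooled with a tag-only sample. The pools were incubated with 200 nmole of a random double-stranded 16-mer DNA library in Tris/NaCl/DTT/glycerol buffer for 30 min at room temperature, washed, crosslinked with 0.1% formaldehyde and proximity-ligated with BsaI/T4 ligase at 37 °C for 1 h. PCR amplification and Illumina NextSeq500 sequencing came last. Binding signal is each hexamer's read frequency for a factor divided by its frequency for the tag-only sample.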

ETV5 = ETV5 (Homo sapiens, UniProt P41161 1-510); conditions: protein: recombinant; tags: N-terminal GST; dsDNA, one strand shown
Method in brief: as §1

HSF1 = HSF1 (Homo sapiens, UniProt Q00613 1-529); conditions: protein: recombinant; tags: N-terminal GST; chain copies: 3; dsDNA, one strand shown
Method in brief: as §1

SPIC = biological target: T2, SPIC (Homo sapiens, UniProt Q8N5J4 1-248); conditions: protein: recombinant; tags: N-terminal GST; dsDNA, one strand shown
T2 sequence: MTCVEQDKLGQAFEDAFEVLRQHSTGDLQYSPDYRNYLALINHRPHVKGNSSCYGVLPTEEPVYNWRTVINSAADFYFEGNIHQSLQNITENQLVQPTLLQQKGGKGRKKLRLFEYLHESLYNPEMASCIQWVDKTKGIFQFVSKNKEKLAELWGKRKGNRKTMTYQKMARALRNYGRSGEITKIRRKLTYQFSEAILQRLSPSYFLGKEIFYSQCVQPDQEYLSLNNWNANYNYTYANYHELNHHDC
Method in brief: as §1

ELF4 = ELF4 (Homo sapiens, UniProt Q99607 1-663); conditions: protein: recombinant; tags: N-terminal GST; dsDNA, one strand shown
Method in brief: as §1

ELK4 = biological target: T3, ELK4 (Homo sapiens, UniProt P28324-2 1-405); conditions: protein: recombinant; tags: N-terminal GST; dsDNA, one strand shown
T3 sequence: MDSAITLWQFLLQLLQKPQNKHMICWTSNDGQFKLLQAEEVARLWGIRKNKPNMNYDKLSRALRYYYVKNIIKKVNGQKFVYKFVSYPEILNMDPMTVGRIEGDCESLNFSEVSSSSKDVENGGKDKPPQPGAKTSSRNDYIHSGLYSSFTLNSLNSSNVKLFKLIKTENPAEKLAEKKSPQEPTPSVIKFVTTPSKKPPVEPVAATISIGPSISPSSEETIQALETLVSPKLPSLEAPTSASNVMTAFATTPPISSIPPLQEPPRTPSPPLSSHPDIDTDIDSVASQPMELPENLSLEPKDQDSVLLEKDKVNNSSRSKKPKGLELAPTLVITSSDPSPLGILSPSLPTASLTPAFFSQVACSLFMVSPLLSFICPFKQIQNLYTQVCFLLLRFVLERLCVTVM
Method in brief: as §1

ETV2 = biological target: T4, ETV2 (Homo sapiens, UniProt O00321 1-342); conditions: protein: recombinant; tags: N-terminal GST; dsDNA, one strand shown
T4 sequence: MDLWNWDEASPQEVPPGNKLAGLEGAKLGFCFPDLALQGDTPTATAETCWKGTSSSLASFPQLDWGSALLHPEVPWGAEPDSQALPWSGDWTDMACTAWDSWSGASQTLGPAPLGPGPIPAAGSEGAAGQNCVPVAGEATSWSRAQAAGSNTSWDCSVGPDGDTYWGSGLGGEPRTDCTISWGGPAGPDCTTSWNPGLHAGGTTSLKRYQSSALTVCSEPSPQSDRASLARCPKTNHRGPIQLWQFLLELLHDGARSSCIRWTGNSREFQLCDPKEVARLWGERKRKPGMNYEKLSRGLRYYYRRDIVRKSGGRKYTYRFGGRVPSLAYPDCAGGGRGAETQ
Method in brief: as §1

ELF3 = biological target: T5, ELF3 (Homo sapiens, UniProt P78545 1-371); conditions: protein: recombinant; tags: N-terminal GST; dsDNA, one strand shown
T5 sequence: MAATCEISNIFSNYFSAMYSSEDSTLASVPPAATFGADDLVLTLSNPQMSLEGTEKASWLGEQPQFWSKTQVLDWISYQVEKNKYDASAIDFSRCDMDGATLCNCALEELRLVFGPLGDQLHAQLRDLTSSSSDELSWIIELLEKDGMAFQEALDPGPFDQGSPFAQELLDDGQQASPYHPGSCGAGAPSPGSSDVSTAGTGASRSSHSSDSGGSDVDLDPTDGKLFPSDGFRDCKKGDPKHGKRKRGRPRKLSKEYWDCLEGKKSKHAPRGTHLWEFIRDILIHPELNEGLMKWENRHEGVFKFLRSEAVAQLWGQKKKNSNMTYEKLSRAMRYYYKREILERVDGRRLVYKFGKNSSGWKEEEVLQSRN
Method in brief: as §1

CRX = CRX (Homo sapiens, UniProt O43186 1-299); conditions: protein: recombinant; tags: N-terminal GST; dsDNA, one strand shown
Method in brief: as §1

ETV1 = ETV1 (Homo sapiens, UniProt P50549 1-477); conditions: protein: recombinant; tags: N-terminal GST; dsDNA, one strand shown
Method in brief: as §1

Chain of ETV1 (P50549 whole entry): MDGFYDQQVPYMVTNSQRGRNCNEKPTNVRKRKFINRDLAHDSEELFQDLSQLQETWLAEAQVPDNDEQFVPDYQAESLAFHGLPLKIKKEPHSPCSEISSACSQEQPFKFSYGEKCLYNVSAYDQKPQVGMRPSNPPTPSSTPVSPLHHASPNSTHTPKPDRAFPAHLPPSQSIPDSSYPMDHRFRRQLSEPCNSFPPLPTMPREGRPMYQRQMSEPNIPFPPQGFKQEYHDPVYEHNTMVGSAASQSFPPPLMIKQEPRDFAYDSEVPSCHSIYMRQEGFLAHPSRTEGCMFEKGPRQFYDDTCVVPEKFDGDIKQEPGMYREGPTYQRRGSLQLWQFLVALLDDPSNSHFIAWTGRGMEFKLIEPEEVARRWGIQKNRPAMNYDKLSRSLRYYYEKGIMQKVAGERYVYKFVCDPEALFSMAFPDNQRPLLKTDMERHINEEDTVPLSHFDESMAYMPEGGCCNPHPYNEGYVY
Chain of CRX (O43186 whole entry): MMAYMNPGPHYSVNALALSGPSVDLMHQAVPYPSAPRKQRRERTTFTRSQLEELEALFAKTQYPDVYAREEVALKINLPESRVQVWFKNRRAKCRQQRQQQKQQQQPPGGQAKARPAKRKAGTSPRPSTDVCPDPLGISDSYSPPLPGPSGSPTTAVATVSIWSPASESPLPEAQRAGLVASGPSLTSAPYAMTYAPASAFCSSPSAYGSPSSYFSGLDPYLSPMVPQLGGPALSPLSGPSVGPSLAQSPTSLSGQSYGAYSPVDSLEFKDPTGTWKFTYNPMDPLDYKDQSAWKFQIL
Chain of ETV5 (P41161 whole entry): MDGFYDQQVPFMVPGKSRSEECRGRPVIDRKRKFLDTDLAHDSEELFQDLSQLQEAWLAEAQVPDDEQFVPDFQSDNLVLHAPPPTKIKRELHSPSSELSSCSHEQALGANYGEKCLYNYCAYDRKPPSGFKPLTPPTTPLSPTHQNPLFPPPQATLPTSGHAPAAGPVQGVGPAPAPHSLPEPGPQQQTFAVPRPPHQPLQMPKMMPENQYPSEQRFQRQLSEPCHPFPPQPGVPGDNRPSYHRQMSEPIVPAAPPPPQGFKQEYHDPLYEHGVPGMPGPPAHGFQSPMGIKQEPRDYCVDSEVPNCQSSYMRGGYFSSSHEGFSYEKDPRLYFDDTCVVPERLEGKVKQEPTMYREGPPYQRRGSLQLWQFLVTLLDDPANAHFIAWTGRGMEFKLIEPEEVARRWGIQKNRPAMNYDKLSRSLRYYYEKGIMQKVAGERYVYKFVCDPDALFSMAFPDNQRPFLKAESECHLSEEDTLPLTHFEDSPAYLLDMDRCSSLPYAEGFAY
Chain of ELF4 (Q99607 whole entry): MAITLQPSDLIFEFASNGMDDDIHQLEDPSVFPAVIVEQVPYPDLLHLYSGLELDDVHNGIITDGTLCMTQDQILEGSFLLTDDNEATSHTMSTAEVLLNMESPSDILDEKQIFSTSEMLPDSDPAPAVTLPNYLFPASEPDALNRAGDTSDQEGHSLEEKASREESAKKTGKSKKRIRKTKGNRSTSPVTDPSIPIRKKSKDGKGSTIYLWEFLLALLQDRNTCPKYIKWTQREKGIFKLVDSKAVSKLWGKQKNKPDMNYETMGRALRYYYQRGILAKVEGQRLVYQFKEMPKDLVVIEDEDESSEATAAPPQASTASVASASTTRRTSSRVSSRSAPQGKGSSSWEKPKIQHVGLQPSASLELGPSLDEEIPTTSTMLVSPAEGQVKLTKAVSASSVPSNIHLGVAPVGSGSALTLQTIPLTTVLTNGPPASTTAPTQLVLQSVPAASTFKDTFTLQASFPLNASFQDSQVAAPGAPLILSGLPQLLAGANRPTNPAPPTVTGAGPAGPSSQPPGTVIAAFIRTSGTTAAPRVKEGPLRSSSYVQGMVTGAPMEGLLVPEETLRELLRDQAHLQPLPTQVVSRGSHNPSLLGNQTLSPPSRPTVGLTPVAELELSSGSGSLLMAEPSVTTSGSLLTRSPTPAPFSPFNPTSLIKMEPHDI
Chain of HSF1 (Q00613 whole entry): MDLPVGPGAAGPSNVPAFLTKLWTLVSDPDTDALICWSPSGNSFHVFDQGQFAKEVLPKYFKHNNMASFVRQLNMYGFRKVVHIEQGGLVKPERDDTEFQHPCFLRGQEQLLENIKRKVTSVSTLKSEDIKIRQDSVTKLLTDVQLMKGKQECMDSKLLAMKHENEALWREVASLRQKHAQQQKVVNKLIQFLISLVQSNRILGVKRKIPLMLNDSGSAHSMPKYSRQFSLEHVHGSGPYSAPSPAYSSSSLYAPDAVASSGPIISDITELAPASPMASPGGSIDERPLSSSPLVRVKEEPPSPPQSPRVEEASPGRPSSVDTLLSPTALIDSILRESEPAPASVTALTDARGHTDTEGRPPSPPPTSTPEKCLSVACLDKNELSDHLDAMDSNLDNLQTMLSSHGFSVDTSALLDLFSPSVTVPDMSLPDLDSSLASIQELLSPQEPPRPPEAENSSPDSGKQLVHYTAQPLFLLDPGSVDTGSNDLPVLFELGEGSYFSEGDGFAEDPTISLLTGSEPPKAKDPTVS

For TGTTAA, the binding signal (FEV) was 1.1 fold enrichment (6-mer frequency, TF over GST control), the binding signal (ETV5) was 1.05 fold enrichment (6-mer frequency, TF over GST control) and the binding signal (HSF1) was 1.3 fold enrichment (6-mer frequency, TF over GST control). For the same sequence, the binding signal (SPIC) was 1.19 fold enrichment (6-mer frequency, TF over GST control), the binding signal (ELF4) was 1.17 fold enrichment (6-mer frequency, TF over GST control) and the binding signal (ELK4) was 1.16 fold enrichment (6-mer frequency, TF over GST control). For the same sequence, the binding signal (ETV2) was 1.06 fold enrichment (6-mer frequency, TF over GST control), the binding signal (ELF3) was 1.24 fold enrichment (6-mer frequency, TF over GST control) and the binding signal (CRX) was 1.67 fold enrichment (6-mer frequency, TF over GST control). The binding signal (ETV1) was 1.13 fold enrichment (6-mer frequency, TF over GST control).
